# Data: PubChem BioAssay (NCATS)
# Records with an inconclusive call do not appear. Unmarked numbers belong to inactive results. Calls of active or inactive are those of the source. Calls come from the whole dose curve; as a rule, active = well fitted inhibition curve with a large enough effect; inconclusive = small, poorly fitted or top-dose-only effect; inactive = flat fitted curve, though single readings scatter.
# Columns and labels:
# Assay in all cases: Cytotoxic Profiling of Annotated Libraries Using Quantitative High-Throughput Screening (AID 1296008); note: nearly all actives have a fitted effect of over 60% in size
# Details in all cases: Five cell lines viability, CellTiter-Glo ATP luminescence, 48-72 h; max response: stronger effect = lower value
# CRL-7250 = normal cell line; test system: CRL-7250
# How it was run: (§1)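 Cells exposed to compounds for 48 or 72 hr at 37 degrees Celsius. Viability read as ATP-coupled luminescence with CellTiter-Glo after 10 min at room temperature.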
# HEK293 = test system: HEK293
# How it was run: as §1
# HaCat = test system: HaCat
# How it was run: as §1
# KB-3-1 = test system: KB-3-1
# How it was run: as §1
# % is set by controls: 0 for no effect and ±100 for the full control effect; potency is the fitted concentration of half-maximal effect.
compound,measurement,setting,value
CCOc1cc(C)c(Cl)cc1S(=O)(=O)n1cnc2ccccc21,max response,CRL-7250,-6.19%
same,max response,HEK293,-19.4%
same,max response,HaCat,-29.2%
same,outcome,KB-3-1,inactive
CC(C)(O[C@@H]1O[C@H](CO)[C@@H](O)[C@H](O)[C@H]1O)C(OC(=O)/C=C\c1ccc(O)cc1)C(=O)OCc1ccc(O[C@@H]2O[C@H](CO)[C@@H](O)[C@H](O)[C@H]2O)cc1 (some centres undefined),max response,CRL-7250,-12.2%
same,max response,HEK293,-30.7%
same,max response,HaCat,-19.6%
same,outcome,KB-3-1,inactive
O=C1NC(Cc2ccccc2)C(=O)N2CCCC12 (centres undefined),outcome,CRL-7250,inactive
same,max response,HEK293,-1.73%
same,max response,HaCat,2.36%
same,max response,KB-3-1,9.71%
CC(=O)c1ccc2c(c1)C(O)C(C(C)(C)O)O2 (centres undefined),max response,CRL-7250,-0.999%
same,max response,HEK293,-3.07%
same,max response,HaCat,1.04%
same,outcome,KB-3-1,inactive
CO[C@H]1/C=C/C=C/C=C/C[C@H](OC(=O)[C@@H](C)NC(=O)C2CCCCC2)[C@H](C)[C@@H](O)/C(C)=C/CCc2cc(O)cc(c2)NC(=O)C1,Potency,CRL-7250,306 nM (active)
same,Potency,HEK293,343 nM (active)
same,Potency,HaCat,1.09 µM (active)
same,Potency,KB-3-1,544 nM (active)
C[C@@H]1O[C@@H](O[C@H]2[C@H](O[C@H]3[C@H](O[C@H]4CC[C@@]5(C)C(CC[C@]6(C)C5CC=C5[C@@H]7CC(C)(C)CC[C@]7(C(=O)O[C@@H]7O[C@H](CO)[C@@H](O[C@@H]8O[C@@H](C)[C@H](O)[C@@H](O)[C@H]8O)[C@H](O)[C@H]7O)CC[C@]56C)C4(C)C)OC[C@H](O)[C@@H]3O)O[C@H](CO)[C@@H](O)[C@@H]2O)[C@H](O)[C@H](O)[C@H]1O (some centres undefined),max response,CRL-7250,-33.4%
same,max response,HEK293,-93.1%
same,max response,HaCat,4.4%
same,outcome,KB-3-1,inactive
C=C1C(=O)OC2/C=C(\CO)CC/C=C(\C=O)CC(OC(=O)CC(C)C)C12 (centres undefined),max response,CRL-7250,-22.7%
same,Potency,HEK293,12800 nM (active)
same,max response,HaCat,-10.5%
same,max response,KB-3-1,-5.58%
O=C(O[C@H]1[C@@H]2C=CO[C@@H](O[C@@H]3O[C@H](CO)[C@@H](O)[C@H](O)[C@H]3O)[C@@H]2[C@@]2(CO)O[C@@H]12)c1ccccc1,max response,CRL-7250,-3.06%
same,max response,HEK293,-2.12%
same,outcome,HaCat,inactive
same,outcome,KB-3-1,inactive
O=C(O)c1cn(C2CC2)c2cc(N3C[C@@H]4C[C@H]3CN4)c(F)cc2c1=O,max response,CRL-7250,-3.63%
same,max response,HEK293,-1.22%
same,max response,HaCat,-12.6%
same,outcome,KB-3-1,inactive
CC1(C)CC[C@]2(C(=O)O[C@@H]3O[C@H](CO[C@@H]4O[C@H](CO)[C@@H](O)[C@H](O)[C@H]4O[C@@H]4O[C@H](CO)[C@@H](O)[C@H](O)[C@H]4O)[C@@H](O)[C@H](O[C@@H]4O[C@H](CO)[C@@H](O)[C@H](O)[C@H]4O)[C@H]3O)CC[C@]3(C)C(=CCC4[C@@]5(C)CC[C@@H](O)[C@@](C)(C(=O)O[C@@H]6O[C@H](CO)[C@@H](O)[C@H](O)[C@H]6O)C5CC[C@]43C)[C@@H]2C1 (some centres undefined),outcome,CRL-7250,inactive
same,max response,HEK293,-9.43%
same,max response,HaCat,-7.02%
same,outcome,KB-3-1,inactive
COc1cc2c(cc1OC)-c1[nH]nc(Nc3cccc(F)c3)c1C2,Potency,CRL-7250,461 nM (active)
same,Potency,HEK293,130 nM (active)
same,Potency,HaCat,0.0731 µM (active)
same,Potency,KB-3-1,164 nM (active)
OC[C@@]1(O)CO[C@@H](OC[C@H]2O[C@@H](Oc3c[nH]c4ccccc34)[C@H](O)[C@@H](O)[C@@H]2O)[C@@H]1O,max response,CRL-7250,-23.1%
same,max response,HEK293,-21.5%
same,max response,HaCat,-26.1%
same,max response,KB-3-1,-0.625%
C=C1CC[C@@H]2[C@](C)(CO[C@@H]3O[C@H](CO)[C@@H](O)[C@H](O)[C@H]3O)[C@H](O)CC[C@@]2(C)[C@@H]1C/C=C1/C(=O)OC[C@H]1O,max response,CRL-7250,4.42%
same,max response,HEK293,-4.02%
same,max response,HaCat,3.39%
same,outcome,KB-3-1,inactive
CCCn1c(=O)c2[nH]c(-c3ccc(OCC(=O)O)cc3)nc2n(CCC)c1=O,max response,CRL-7250,3.25%
same,max response,HEK293,-2.68%
same,max response,HaCat,-4.84%
same,outcome,KB-3-1,inactive
CC1=C(CO)C(=O)O[C@@H]([C@@H](C)[C@H]2CC[C@H]3[C@@H]4C[C@H]5O[C@]56[C@@H](O)C=CC(=O)[C@]6(C)[C@H]4CC[C@]23C)C1,Potency,CRL-7250,3990 nM (active)
same,Potency,HEK293,1120 nM (active)
same,Potency,HaCat,3.17 µM (active)
same,Potency,KB-3-1,2820 nM (active)
C#CCN(Cc1cc2c(=O)n(C)c(CN3CCN(C)CC3)nc2cc1Cl)c1ccc(C(=O)NCc2cccnc2)cc1,Potency,CRL-7250,8.2 nM (active)
same,max response,HEK293,-130%
same,Potency,HaCat,0.0073 µM (active)
same,Potency,KB-3-1,41.1 nM (active)
